D2 antagonist: antagonists of human D2 dopamine receptor. P14416. HEK293 TREx D2 cells, calcium flux, dopamine EC80. inhibition, % at 10 µM. 340,000 tested, 2% active. AID 485344; in the data active = inhibition above about 30%; inactive = below that, where a call was filed
Target sequence (P14416 whole entry, looked up): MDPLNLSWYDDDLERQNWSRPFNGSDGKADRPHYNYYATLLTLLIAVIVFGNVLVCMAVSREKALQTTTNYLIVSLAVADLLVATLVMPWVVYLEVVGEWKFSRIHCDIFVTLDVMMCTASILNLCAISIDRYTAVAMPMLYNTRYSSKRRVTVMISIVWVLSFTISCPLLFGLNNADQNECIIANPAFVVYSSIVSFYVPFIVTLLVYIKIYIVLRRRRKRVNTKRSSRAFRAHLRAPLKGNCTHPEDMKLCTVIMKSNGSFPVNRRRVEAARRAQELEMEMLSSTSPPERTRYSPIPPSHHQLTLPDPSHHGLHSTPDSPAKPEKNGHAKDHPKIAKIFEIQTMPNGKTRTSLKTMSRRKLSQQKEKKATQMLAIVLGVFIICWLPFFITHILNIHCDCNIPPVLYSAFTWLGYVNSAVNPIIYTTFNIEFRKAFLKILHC
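Tetracycline-induced HEK293 T-REx cells expressing D2 force-coupled to calcium signalling were dye-loaded, exposed to compound for 180 s, then challenged with an EC80 of dopamine; calcium flux was followed kinetically for a further 180 s.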
D2 ag-1: activates the human D2 dopamine receptor; activation, % (no concentration beside the values); AID 624465; P14416; DiscoveRx PathHunter D2 beta-arrestin, luminescence, 90 min; 100% = 57 uM dopamine signal; 360,000 tested, 0.084% active; in the data active = activation above about 40%; inconclusive = between about 15% and that limit
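DiscoveRx PathHunter D2 beta-arrestin cells (2,100/well) attached overnight, then compound-stimulated 90 min at 37 C in HBSS/10 mM HEPES/0.1% Tween-20 buffer; beta-galactosidase complementation read by luminescence after 1 h at ambient temperature. Dopamine 57 uM final (EC100) as control.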
D2 PAM-1: positive allosteric modulators of human D2 dopamine receptor | HEK293 T-REx D2, calcium flux, EC20 dopamine potentiation | 340,000 tested, 0.34% active | potentiation, % at 10 µM | P14416;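 active = potentiation over 3 SD above the plate norm, cut at about 30% in these data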
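Primary screen. Calcium kinetics in induced HEK293 T-REx D2 cells: compound pre-addition 180 s, EC20 dopamine, 180 s more.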
D2 PAM-2: human D2 receptor positive allosteric modulation; P14416; DiscoveRx D2 beta-arrestin cells, luminescence, 90 min; 100% = 57 uM dopamine signal; potentiation, % (test concentration not listed); 360,000 tested, 0.23% active; in the data active = potentiation above about 50%; inconclusive = mostly about 30% to 49%
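D2 cells co-treated with compound plus 50 nM dopamine (EC20) for 90 min at 37 deg C to detect potentiation. Beta-arrestin recruitment was read as enzyme-fragment luminescence after 1 h at ambient temperature. Full response was set by 57 uM dopamine.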
D2 ag-2: agonists of human D2 dopamine receptor; P14416; activation, % at 2 µM; AID 485358; HEK293 T-REx D2 cells, calcium flux agonist mode; 340,000 tested, 0.53% active;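 active = activation over 3 SD above normal in the single-dose calcium agonist read, cut at about 30% in these data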
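Agonism scored from kinetic calcium signal (1 read/sec, 180 s) following compound pin transfer, after a 10 s baseline. Cells: HEK293 Trex line expressing inducible D2 receptor coupled to calcium, dye-loaded after overnight culture at 30 C.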
D3 arrestin ag: D3 receptor agonism confirmed, beta-arrestin readout; shares compounds with D2 ag-2; Potency, µM (doses to about 76.9 µM), usual class: activators; DiscoveRx D3 beta-arrestin cells, luminescence, 90 min; 2,300 tested, 4% active; note: nearly all actives have a fitted effect of over 70% in size
D2 ag-3: D2 receptor agonism, beta-arrestin counterscreen | DiscoveRx PathHunter D2 beta-arrestin, luminescence, 90 min; response scale: percent relative to full dopamine signal | AID 720507 | 2,300 tested, 5.9% active | shares compounds with D2 ag-2 | Potency, µM (top dose mostly 76.9 µM), usual class: activators; note: nearly all actives have a fitted effect of over 70% in size
Numbers stand for hits; . = inactive; ? = inconclusive; / = no result shown. Hits are enriched below; roughly 2.4% of the tested compounds scored in any of these assays. Unless noted, calls come from the whole dose curve; as a rule, active = well fitted activation curve with a large enough effect; inconclusive = small, poorly fitted or top-dose-only effect; inactive = flat fitted curve, though single readings scatter.

SMILES | D2 antagonist | D2 ag-1 | D2 PAM-1 | D2 PAM-2 | D2 ag-2 | D3 arrestin ag | D2 ag-3
O=C(NCc1ccc(F)cc1)c1cc(-c2ccc(Cl)cc2)n[nH]1 | / | / | . | / | . | / | /
CCc1ccc(C(=O)c2cn(CC(=O)Nc3ccc4c(c3)OCO4)c3ccc(CC)cc3c2=O)cc1 | / | / | . | / | / | / | /
COc1ccc(OC)c(NC(=O)CSc2nccn2-c2cc(C)cc(C)c2)c1 | / | / | . | / | . | / | /
O=C(Nc1ccc(-c2nc3ccccc3o2)cc1)c1cc(-n2cnnc2)ccc1Cl | . | . | . | . | . | ? | .
CC(=O)c1ccc(N2CCN(C(=O)C3CCCN(S(=O)(=O)c4cnc[nH]4)C3)CC2)cc1 (configuration not stated) | 32 | . | . | . | . | . | .
OCCC1CN(CCCc2ccccc2)CCN1Cc1ccccc1 (configuration not stated) | 40 | . | . | . | 57 | . | .
COC(=O)c1[nH]c2cc(OC)ccc2c1NC(=O)CCN1CCN(c2cccc(C)c2C)CC1 | 57 | . | . | . | . | . | .
COc1ccccc1-c1csc(C(O)(c2ccccc2)C(F)(F)F)n1 (configuration not stated) | / | . | / | . | / | / | /
O=c1n(CCCN2CCN(c3cccc(Cl)c3)CC2)nc2ccccn12 | 52 | . | . | . | 41 | . | .
CN(C)CCCNc1cc(N2CCN(C3CCCCC3)CC2)c2noc3c2c1C(=O)c1ccccc1-3 | / | / | . | / | . | / | /
CCN(CC)CC(O)Cn1c(-c2ccccc2Cl)nc2ccccc21 (configuration not stated) | . | . | . | . | 45 | . | .
CSc1ccccc1NC(=O)C1=CC(c2ccc3c(c2)OCO3)=NS(=O)(=O)N1C | / | / | . | / | . | / | /
Cc1cc(C)nc(/N=C(\N)Nc2cccc(OCc3ccccc3)c2)n1 | 63 | . | . | . | 77 | . | .
O=C(NCC(c1ccco1)N1CCN(c2ccccc2)CC1)C(=O)NC1CCCC1 (configuration not stated) | . | . | . | . | . | . | .
COc1ccc(S(=O)(=O)N2CCC(N3CCN(Cc4ccccc4)CC3)CC2)cc1 | 74 | . | . | . | 77 | . | .
CC1(NC(=S)Nc2ccc3ccccc3c2)CCS(=O)(=O)C1 (configuration not stated) | 36.6 | . | . | . | . | . | .
O=C(CNS(=O)(=O)c1ccccc1)OCc1cccc([N+](=O)[O-])c1 | . | . | . | . | 41 | . | .
O=C(Nc1cccc(Cl)c1)c1nc[nH]c1C(=O)NCc1ccccc1 | . | . | . | . | . | . | .
COc1cccc(-c2nc3ccccc3s2)c1O | . | . | . | . | . | / | /
O=C(c1ccccc1)N1CCN(Cc2cccc(Oc3ccccc3)c2)CC1 | . | . | . | . | 49.4 | . | .
O=C(c1ccco1)N1CCN(Cc2c(F)cccc2Cl)CC1 | / | . | / | . | / | / | /
CCOC(=O)c1c(NC(=O)c2cc(=O)c3ccc(C)cc3o2)sc(C)c1C | / | / | . | / | . | / | /
CCOC(=O)Nc1ccc(S(=O)(=O)Nc2nccc(C)n2)cc1 | . | . | . | . | 50.1 | . | .
CCN(CC)CCCC(C)Nc1c2ccc(Cl)cc2nc2ccc(OC)cc12 (configuration not stated) | . | / | . | / | . | / | /
COc1ccccc1N/C(N)=N/c1nc(C)cc(C)n1 | . | . | . | . | . | / | /
SMILES | D2 antagonist | D2 ag-1 | D2 PAM-1 | D2 PAM-2 | D2 ag-2 | D3 arrestin ag | D2 ag-3
CCOC(=O)/C(=C\c1ccc(N2CCC(c3ccccc3)=N2)cc1)C(C)=O | / | . | / | . | / | / | /
Cc1ccc(S(=O)(=O)c2cn(CC(=O)Nc3ccc4c(c3)OCO4)c3ccc(F)cc3c2=O)cc1 | / | / | . | / | / | / | /
CCCN1CCN(C(=O)Cn2ncc3c4ccccc4n(Cc4cccc(Cl)c4)c3c2=O)CC1 | / | / | . | / | . | / | /
CCCCN(CC)CCCNC(=S)Nc1ccc2nc(N3CCN(CC)CC3)cc(C)c2c1 | 41 | . | . | . | 60 | ? | .
O=C(CC1SC(N2CCOCC2)=NC1=O)Nc1ccc(F)cc1 (configuration not stated) | / | . | / | . | / | / | /
Cc1cc(C)cc(OC2CCCCC2NS(=O)(=O)c2ccccc2)c1 (configuration not stated) | 36 | . | . | . | . | . | .
CCN(CCN(C)C)C(=O)C1CCN(S(=O)(=O)c2c(C)noc2/C=C/c2ccccc2F)CC1 | . | . | . | . | . | / | /
COc1cc2[nH]c(C(=O)N3CCN(C)CC3)cc2c(OC)c1OC | . | . | . | . | . | / | /
CN1Cc2ccccc2N(CC(=O)NCc2ccccc2)C1=O | / | . | . | . | / | / | /
O=C(Cn1cc(S(=O)(=O)N2CCN(c3ccccc3F)CC2)c2ccccc2c1=O)Nc1cccc(C(F)(F)F)c1 | / | / | . | / | . | / | /
N#Cc1ccc(CSc2nc(N)cc(=O)[nH]2)cc1 | . | . | . | . | . | / | /
C=C(C)CSc1nc2sc3c(c2c(=O)n1Cc1ccccc1)CC(C)(CC)OC3 (configuration not stated) | / | / | . | / | . | / | /
CCC(=O)N1CCc2cc(S(=O)(=O)CCC(=O)NC3CCCCC3)ccc21 | . | . | . | . | . | / | /
COc1ccc(Nc2cc(C)c3cc(NC(=O)c4cc(OC)cc(OC)c4)ccc3n2)cc1 | / | / | . | / | . | / | /
Nc1nnc(SCC(=O)Nc2ccccc2C(F)(F)F)s1 | / | / | . | / | . | / | /
Cc1cc(C)n(C(C)CC(=O)Nc2ccc(C)c(N(C)C)c2)n1 (configuration not stated) | / | / | . | / | . | / | /
Fc1ccccc1N1CCN(CCCNc2ccc3nncn3n2)CC1 | 90 | 43 | . | . | 95 | ? | ?
CC(Oc1ccc(F)cc1)C(=O)Nc1nc(-c2ccc(F)cc2)ns1 (configuration not stated) | / | / | . | / | . | / | /
CCc1nc2ccc(C(=O)NCCCN3CCN(c4ccccc4F)CC3)cc2nc1CC | 88.4 | . | . | . | . | . | .
COC(=O)c1ccc(NC(=O)CC2C(=O)N(c3cccc(OC)c3)C(=O)N2Cc2ccco2)cc1 (configuration not stated) | / | / | . | / | . | / | /
O=C(Nc1ccc(C(=O)N2CCN(c3cccc(Cl)c3)CC2)cc1)c1nsc2ccccc12 | / | / | . | / | . | / | /
Cc1ccc(F)c(S(=O)(=O)NC(=O)C2(C)CCN2C(=O)CC2CCCCC2)c1 (configuration not stated) | / | . | / | . | / | / | /

Source: PubChem BioAssay (National Center for Advancing Translational Sciences (NCATS))
